This passage reports Potency and activity, negative = inhibition results from PubChem BioAssay AID624496 (National Center for Advancing Translational Sciences (NCATS), 2012).

Each structure is given as a SMILES string. Records with an inconclusive call do not appear. Activity calls are given as the source filed them. Calls come from the whole dose curve; as a rule, active = well fitted inhibition curve with a large enough effect; inconclusive = small, poorly fitted or top-dose-only effect, or another doubt; inactive = no such curve, though single readings can be large or run the other way.

The target in the assay is D(2) dopamine receptor (Homo sapiens) (UniProt P14416). Description: HTS Assay for Allosteric Antagonists of the Human D2 Dopamine Receptor: SAR in Primary Assay. To be noted: HEK293 T-REx D2 cells, calcium flux, dopamine EC80 antagonism; activity, negative = inhibition: at 41.8 µM (top of the series) unless noted. The source says: Dopamine receptors (DARs) are involved in the etiology and/or therapy of a number of neuropsychiatric and endocrine disorders. For instance, all receptor-based antiparkinsonian drugs work via stimulating the D2 DAR subtype whereas all FDA-approved antipsychotic agents are antagonists of this receptor. […] There are three different types of allosteric modulators that we are seeking, two of which will stimulate or augment receptor signaling, allosteric agonists and potentiators, while the third, allosteric antagonists, will attenuate receptor signaling. The present project is looking for compound antagonism after an EC80 addition of dopamine by tracking calcium flux in a […], inducible Hek293 Trex D2 cell line, which act through an allosteric site. NIH Chemical Genomics Center [NCGC] NIH Molecular Libraries Probe Centers Network [MLPCN] MLPCN Grant: NS064831 Assay Submitter (PI): David Sibley
D(2) dopamine receptor (Homo sapiens), sequence (P14416 whole entry, looked up): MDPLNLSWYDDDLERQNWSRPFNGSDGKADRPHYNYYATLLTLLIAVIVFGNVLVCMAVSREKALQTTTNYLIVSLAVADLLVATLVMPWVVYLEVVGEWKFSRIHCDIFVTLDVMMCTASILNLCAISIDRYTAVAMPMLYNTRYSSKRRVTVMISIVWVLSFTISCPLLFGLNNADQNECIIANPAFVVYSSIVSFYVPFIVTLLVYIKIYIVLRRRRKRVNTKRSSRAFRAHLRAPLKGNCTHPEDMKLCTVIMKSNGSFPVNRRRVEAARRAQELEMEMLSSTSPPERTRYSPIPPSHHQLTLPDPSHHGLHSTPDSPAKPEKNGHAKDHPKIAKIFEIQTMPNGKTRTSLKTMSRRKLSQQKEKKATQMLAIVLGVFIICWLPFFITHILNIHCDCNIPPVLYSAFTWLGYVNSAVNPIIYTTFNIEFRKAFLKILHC
Freshly passaged cells are plated in 1536 well black, clear bottom plates at a density of 4000 cells/well in 3 ul of complete media containing 1x tetracycline inducer. After an overnight incubation at 30 deg C in 5% CO2, cells are loaded with 2 ul of the no wash Calcium Assay Kit (ABD Bioquest) and incubated at room temperature for 30 to 90 minutes. Agonist read: A 10 cycle (1 second/cycle) baseline measurement is taken and then the FDSS online 1536 pintool delivers 23 nl of compound library (as well as dopamine controls) to the plate. The plate is measured for kinetically at 1 cycle/sec for 180 seconds. Following the 180 second read, 1 ul of an EC80 (negative modulation assay) is delivered by an onboard pipette head. Measurements are taken kinetically for an additional 180 seconds.
On the technique in general: Calcium assays in cells follow changes in intracellular calcium, usually with a dye or a luminescent sensor.
`CN1C(=O)c2ccccc2[S@](=O)c2ccc(C(=O)NCc3ccc(Cl)cc3)cc21`: the Potency is 445 nM (active).

`COc1ccc(CNC(=O)c2ccc3c(c2)C(=O)c2ccccc2C3=O)cc1`: the activity, negative = inhibition was -113%.

As for `CCN1C(=O)c2ccccc2[S@@](=O)c2ccc(C(=O)NCc3ccc(OC)cc3)cc21`, the activity, negative = inhibition was -112%.

As for `CCN1C(=O)c2ccccc2S(=O)c2ccc(NC(=O)Cc3ccc(F)cc3)cc21` (stereo not given), the Potency is 223 nM (active).

For the compound `CN1C(=O)c2ccccc2S(=O)c2ccc(C(=O)NCCN3CCCC3)cc21` (stereo not given), the Potency was 280 nM (active).

As for `CN1C(=O)c2ccccc2[S@](=O)c2ccc(C(=O)NCc3ccc(Br)cc3)cc21`, the Potency is 70.5 nM (active).

As to `CCN1C(=O)c2ccccc2[S@](=O)c2ccc(C(=O)NCc3ccc(F)cc3)cc21`, the Potency is 353 nM (active).

Take `CCN1C(=O)c2ccccc2S(=O)c2ccc(C(=O)NCc3ccccc3OC)cc21` (stereo not given): the activity, negative = inhibition was -21.4% (active).

For the compound `COc1ccc(CNC(=O)c2cccc(N3C(=O)c4ccccc4C3=O)c2)cc1`, the activity, negative = inhibition is -114%.

As for `CCN1C(=O)c2ccccc2S(=O)c2ccc(C(=O)N(C)Cc3ccc(OC)cc3)cc21` (stereo not given), the activity, negative = inhibition is -112% [at 4.65 µM].

On to `CN1C(=O)c2ccccc2S(=O)c2ccc(C(=O)NCc3ccc(Br)cc3)cc21` (stereo not given), for which the Potency is 70.5 nM (active).

For the compound `COc1ccc(NC(=O)c2ccc3c(c2)N(C)C(=O)c2ccccc2S3=O)cc1` (stereo not given), the Potency was 11200 nM (active).

As for `CCN1C(=O)c2ccccc2S(=O)c2ccc(C(=O)NCc3ccc(C#N)cc3)cc21` (stereo not given), the Potency was 141 nM (active).

With `COc1ccc(CNC(=O)c2ccc3c(c2)NC(=O)c2ccccc2S3=O)cc1` (stereo not given), the Potency is 141 nM (active).

Turning to `CN1C(=O)c2ccccc2[S@@](=O)c2ccc(C(=O)NCCc3cccs3)cc21`, the Potency is 88.7 nM (active).

As for `CN1C(=O)c2ccccc2[S@](=O)c2ccc(C(=O)NCc3cccnc3)cc21`, the Potency was 177 nM (active).

On to `CCN1C(=O)c2ccccc2S(=O)c2ccc(C(=O)OCc3ccc(OC)cc3)cc21` (stereo not given), for which the Potency result is “inactive”.

For the compound `CN1C(=O)c2ccccc2S(=O)c2ccc(C(=O)NCc3cccnc3)cc21` (stereo not given), the activity, negative = inhibition is -114% [at 4.65 µM] (active).

For `CCN1C(=O)c2ccccc2S(=O)c2ccc(C(=O)Nc3ccc(OC)cc3)cc21` (stereo not given), the Potency is 887 nM (active).

As for `CCN1C(=O)c2ccccc2S(=O)c2ccc(C(=O)NCc3ccc(F)cc3)cc21` (stereo not given), the Potency is 705 nM (active).

`CN1C(=O)c2ccccc2S(=O)c2ccc(C(=O)NCc3ccccc3)cc21` (stereo not given): the Potency is 560 nM (active).

Regarding `CCN1C(=O)c2ccccc2S(=O)c2ccc(NC(=O)Cc3ccc(OC)cc3)cc21` (stereo not given), the Potency was 705 nM (active).

For `CN1C(=O)c2ccccc2[S@](=O)c2ccc(C(=O)NCCN3CCCC3)cc21`, the Potency is 4450 nM (active).

For the compound `CCN1C(=O)c2ccccc2S(=O)c2ccc(C(=O)NCc3ccc(S(C)(=O)=O)cc3)cc21` (stereo not given), the Potency was 560 nM (active).

Turning to `CCN1C(=O)c2ccccc2[S@](=O)c2ccc(C(=O)NCc3ccc(OC)cc3)cc21`, the Potency is 8870 nM (active).

Take `CCN1C(=O)c2ccccc2S(=O)c2ccc(C(=O)Nc3ccccc3)cc21` (stereo not given): the Potency is 141 nM (active).

On to `CN1C(=O)c2ccccc2S(=O)c2ccc(C(=O)NCc3ccccn3)cc21` (stereo not given), for which the Potency is 223 nM (active).

As to `COc1ccc(CNC(=O)c2ccc3c(c2)N(Cc2ccccc2)C(=O)c2ccccc2S3=O)cc1` (stereo not given), the Potency was 88.7 nM (active).

Consider `CCN1C(=O)c2ccccc2S(=O)c2ccc(C(=O)NCc3cc(OC)c(OC)c(OC)c3)cc21` (stereo not given), for which the activity, negative = inhibition was 23.4%.

Consider `CCN1C(=O)c2ccccc2[S@](=O)c2ccc(C(=O)N[C@H](C)c3ccc4ccccc4c3)cc21`, for which the Potency was 70.5 nM (active).

`CN1C(=O)c2ccccc2S(=O)c2ccc(C(=O)NCc3cccc(Cl)c3)cc21` (stereo not given): the Potency was 280 nM (active).

For the compound `CCN1C(=O)c2ccccc2S(=O)c2ccc(C(=O)NCc3ccc(SC)cc3)cc21` (stereo not given), the Potency is 223 nM (active).

Take `CCN1C(=O)c2ccccc2S(=O)c2ccc(C(=O)NCc3ccc(C)cc3)cc21` (stereo not given): the activity, negative = inhibition came out at 5.87% [at 4.65 µM].

Take `CCN1C(=O)c2ccccc2S(=O)c2ccc(C(=O)NCc3ccccc3)cc21` (stereo not given): the Potency is 705 nM (active).

Consider `CN(C)CCCNC(=O)c1ccc2c(c1)N(C)C(=O)c1ccccc1S2=O` (stereo not given), for which the activity, negative = inhibition was -85.7% [at 4.65 µM] (active).

Regarding `CN1C(=O)c2ccccc2S(=O)c2ccc(C(=O)NCc3ccc(Cl)cc3)cc21` (stereo not given), the Potency is 353 nM (active).

As to `CN1C(=O)c2ccccc2S(=O)c2ccc(C(=O)NCCc3cccs3)cc21` (stereo not given), the Potency was 88.7 nM (active).

As for `CN1C(=O)c2ccccc2[S@](=O)c2ccc(C(=O)NCCc3cccs3)cc21`, the Potency is 280 nM (active).

As to `CCN1C(=O)c2ccccc2[S@](=O)c2ccc(C(=O)NCc3ccc(C#N)cc3)cc21`, the Potency is 223 nM (active).

On to `CCN1C(=O)c2ccccc2S(=O)c2ccc(C(=O)NCc3ccc(OC)cc3)cc21` (stereo not given), for which the Potency is 88.7 nM (active).
